Assay [1] is described as follows: resazurin metabolic signal in HepG2 cells – cell-based, resazurin fluorescence, 24 h, PK04 Diversity Set, profiling panel (AID 1172). The note with it: HepG2 viability, higher = more signal. (Resazurin is reduced to fluorescent resorufin, in cell work by metabolically active cells.)
Assay [2] in a line: budding yeast growth changes without added modifier – OD600, strain BY4716, 24 h, basal condition, primary screen (AID 1173). The conditions noted are these: S. cerevisiae BY4716 growth, OD600, 24 h; higher = more signal, called active from +8 up or from −8 down.
Assay [3] in a line: viability profiling in MM1S myeloma cells – cell-based, resazurin fluorescence, basal, 24 h, PK04 Diversity Set, profiling panel (AID 1174). The conditions noted are these: higher = more signal, called active from +8 up or from −8 down.
Assay [4] has as its target Dihydroorotate dehydrogenase (quinone), mitochondrial (Plasmodium falciparum (isolate 3D7)) (UniProt Q08210). The assay is described as follows: inhibition of P. falciparum DHODH – biochemical, C-terminal His tag, absorbance 600 nm, primary screen (AID 1175).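 Further: recombinant parasite enzyme with a five histidine tag at its C terminus.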 The note with it: PfDHODH enzyme, DCIP absorbance 600 nm; higher = more signal, called active from +8 up or from −8 down.

Assay [5] can be described thus: inhibition of PAO1 biofilm formation – strain PAO1, LB-PBS medium, absorbance 600 nm, primary screen (AID 1176). The conditions noted are these: P. aeruginosa PAO1 growth/biofilm, A600, 12 h; higher = more signal.
Assay [6] can be described thus: growth modulation of vineyard yeast isolate – strain RM11-1a, OD600, basal, 24 h, primary screen (AID 1177).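 Further: cultures grown under basal conditions with no added stressor.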 The conditions noted are these: S. cerevisiae RM11-1a growth, OD600, 24 h; higher = more signal, called active from +8 up or from −8 down.
Assay [7] in a line: growth of efflux-deficient E. coli DRC39 – strain DRC39, OD650, 24 h, E. coli filamentation inducers, primary screen (AID 1178).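 Further: growth measured as culture turbidity by optical density at 650 nm.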 The conditions noted are these: E. coli DRC39 acrAB, higher = more signal, called active from +8 up or from −8 down.
The nature of assay [8]: growth of efflux-deficient E. coli DRC39 – strain DRC39, OD650, 48 h, E. coli filamentation inducers, primary screen (AID 1179).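 Further: screen aims at cell division blockers that make cells filament.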 The conditions noted are these: E. coli DRC39 delta-acrAB growth, higher = more signal, called active from +8 up or from −8 down.
Assay [9] is described as follows: viability profiling in RPMI8226 myeloma cells – cell-based, resazurin fluorescence, basal, 24 h, PK04 Diversity Set, profiling panel (AID 1180).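 Further: RPMI8826 multiple myeloma cell line at 5000 cells per well.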 The conditions noted are these: higher = more signal.
Assay [10] deals with E3 ubiquitin-protein ligase XIAP (Homo sapiens) (UniProt P98170). As to the kind of experiment: small molecules binding XIAP protein – biophysical, small-molecule microarray, fluorescence 635 nm, primary screen (AID 1181).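 Further: score merges 667 nm emission and signal to noise over triplicate slides.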 The conditions noted are these: higher = more signal.
E3 ubiquitin-protein ligase XIAP (Homo sapiens), sequence (P98170 whole entry, looked up, the tested form may be a part): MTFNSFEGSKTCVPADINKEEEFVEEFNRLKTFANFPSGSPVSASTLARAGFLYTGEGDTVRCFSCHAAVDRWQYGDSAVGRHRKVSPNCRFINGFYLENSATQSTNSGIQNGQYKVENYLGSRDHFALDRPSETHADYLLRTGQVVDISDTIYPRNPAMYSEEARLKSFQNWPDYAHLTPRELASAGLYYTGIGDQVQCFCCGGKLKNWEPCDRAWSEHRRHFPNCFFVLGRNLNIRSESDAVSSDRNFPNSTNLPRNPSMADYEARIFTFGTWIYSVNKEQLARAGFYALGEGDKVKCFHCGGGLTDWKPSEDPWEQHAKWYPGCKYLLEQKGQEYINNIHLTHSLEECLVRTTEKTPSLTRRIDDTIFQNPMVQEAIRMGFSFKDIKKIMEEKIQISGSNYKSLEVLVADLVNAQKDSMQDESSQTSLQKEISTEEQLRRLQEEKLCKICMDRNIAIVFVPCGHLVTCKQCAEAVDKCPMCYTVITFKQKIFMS
Assay [11] concerns XIP peptide (Xip251-270) binding. The assay is described as follows: XIP fragment 251-270 binding compounds – biochemical, small-molecule microarray, fluorescence 635/667 nm, 0.1 µg/mL protein, primary screen (AID 1182). The note with it: fluorescent protein binding, 635 nm, higher = more signal, called active from +8 up or from −8 down.
The test system of assay [12] is XIP peptide (Xip251-270). As to the kind of experiment: compounds binding XIP fragment 251-270 – biochemical, small-molecule microarray, fluorescence 635/667 nm, 0.5 µg/mL protein, primary screen (AID 1183). The conditions noted are these: fluorescence 635 nm, higher = more signal.
A short description of assay [13]: blood-stage malaria parasite viability loss – strain 3D7, DAPI fluorescence, 100 nL, primary screen (AID 1184).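 Further: parasites grown inside human red blood cells in medium with human serum.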 The conditions noted are these: P. falciparum 3D7 growth, 3 d, higher = more signal.
The target of assay [14] is Homeobox protein Hox-A13 (Mus musculus) (UniProt Q62424). The assay is described as follows: disruptors of Hoxa13 oligonucleotide interaction – biochemical, fluorescence polarization, labeled oligonucleotide, primary screen (AID 1185). The conditions noted are these: Hoxa13:DNA binding, 15 min, higher = more signal, called active from +8 up or from −8 down. Background: In fluorescence polarisation assays a small probe gives low polarisation when free and higher when bound to something large.
Homeobox protein Hox-A13 (Mus musculus), sequence (Q62424 whole entry, looked up): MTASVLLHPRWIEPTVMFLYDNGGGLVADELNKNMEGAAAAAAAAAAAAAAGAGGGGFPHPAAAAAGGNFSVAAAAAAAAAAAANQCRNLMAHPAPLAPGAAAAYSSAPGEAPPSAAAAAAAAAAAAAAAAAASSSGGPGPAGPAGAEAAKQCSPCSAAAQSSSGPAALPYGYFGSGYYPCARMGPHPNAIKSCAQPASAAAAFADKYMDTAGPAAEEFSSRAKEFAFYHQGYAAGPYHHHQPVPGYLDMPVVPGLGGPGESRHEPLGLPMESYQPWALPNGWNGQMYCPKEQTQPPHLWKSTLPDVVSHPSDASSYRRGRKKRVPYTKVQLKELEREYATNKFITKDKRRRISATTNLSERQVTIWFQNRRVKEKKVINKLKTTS

Assay [15] is described as follows: blockers of DNA damage checkpoint Chk1 activation – imaging, HeLa, hydroxyurea, phospho-Chk1 antibody, percent positive cells, primary screen (AID 1186). The conditions noted are these: hydroxyurea-induced phospho-Chk1 immunofluorescence imaging, higher = more signal.
The nature of assay [16]: blockers of DNA damage checkpoint Chk1 activation – imaging, HeLa, hydroxyurea, phospho-Chk1 nuclear intensity, primary screen (AID 1187). The conditions noted are these: hydroxyurea-induced phospho-Chk1 immunofluorescence imaging, higher = more signal.

Activity calls are given as the source filed them. Unless noted, how the calls were made is not given here.

Dihydroorotate dehydrogenase (quinone), mitochondrial (Plasmodium falciparum (isolate 3D7)), sequence (Q08210 whole entry, looked up): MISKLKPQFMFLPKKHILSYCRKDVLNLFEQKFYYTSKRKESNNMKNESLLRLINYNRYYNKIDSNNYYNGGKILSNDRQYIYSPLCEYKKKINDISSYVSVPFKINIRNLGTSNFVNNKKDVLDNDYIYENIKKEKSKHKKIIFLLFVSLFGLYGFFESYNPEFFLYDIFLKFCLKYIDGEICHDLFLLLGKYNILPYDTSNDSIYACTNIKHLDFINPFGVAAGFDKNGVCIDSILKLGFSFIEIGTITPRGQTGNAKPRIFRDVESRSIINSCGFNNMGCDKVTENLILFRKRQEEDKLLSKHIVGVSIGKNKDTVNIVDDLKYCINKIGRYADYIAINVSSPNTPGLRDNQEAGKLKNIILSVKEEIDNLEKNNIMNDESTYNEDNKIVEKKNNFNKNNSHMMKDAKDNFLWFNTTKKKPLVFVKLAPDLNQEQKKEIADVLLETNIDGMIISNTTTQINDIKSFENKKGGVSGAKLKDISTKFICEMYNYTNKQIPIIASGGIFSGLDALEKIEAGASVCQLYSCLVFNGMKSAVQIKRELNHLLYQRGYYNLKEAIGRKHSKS

As to `CCCC(=O)N(CCc1c[nH]c2ccccc12)[C@@H]1CC(C(=O)NCCO)=C[C@H](Oc2c(I)cc(CO)cc2OC)[C@H]1O`, the z-score in [1] is 0.627; in assay [2], -1.22 (inactive); in assay [3], -0.176 (inactive); in [5], 0.789 (inactive); in assay [6] it was 0.152 (inactive); in assay [7] it was 0.336 (inactive). Further, the z-score in assay [8] was 0.582 (inactive); in assay [9], 0.114; in [13], -0.373; in assay [14], -7.89 (inactive); in [15], -1.51 (inactive); in assay [16], -2.68 (inactive). The composite z-score in assay [4] is 0.0595 (inactive); in assay [10] it was -0.222; in assay [11], -0.131 (inactive); in assay [12], 0.289.

On to `COc1cc(OC)c(C(O)C2C=CC3C(=O)NC(=O)C3N2Nc2ccccn2)cc1Br` (stereo not drawn), for which the z-score is -0.455 in assay [1]; -0.991 (inactive) in assay [2]; -0.597 (inactive) in assay [3]; 1.19 (inactive) in assay [5]; 0.666 (inactive) in [6]; -0.0857 (inactive) in [7]. Besides, the z-score in assay [8] was -0.512 (inactive); in [9], -0.195; in assay [13], 0.776; in [14], -1.28 (inactive); in assay [15], -0.143 (inactive); in assay [16], -0.266 (inactive). Further, the composite z-score is 0.412 (inactive) in assay [4], -0.0525 in assay [10], 0.654 (inactive) in assay [11] and 0.448 in assay [12].

On to `COc1ccccc1CN1C(=O)c2ccccc2[C@@]2(Cc3ccccc3N(CCCN(C)C)C2=O)[C@@H]1c1ccc(CO)cc1`, for which the z-score was -0.434 in [1]; 0.259 (inactive) in assay [2]; 1.17 (inactive) in assay [3]; 0.282 (inactive) in assay [5]; -0.746 (inactive) in [6]; 1.28 (inactive) in assay [7]. Moreover, the z-score in assay [8] was 0.468 (inactive); in [9], 0.723; in [13] it was -1.3; in assay [14], 1.78 (inactive); in assay [15], -0.481 (inactive); in assay [16], -0.454 (inactive). The composite z-score in assay [4] was -19.5 (active); in assay [10], -0.113; in assay [11], 0.0228 (inactive); in [12], 0.216.

As to `CC(C)(C)OC(=O)CC[C@]1(C(N)=O)N=C(c2ccc(OCCCO)cc2)O[C@H]1c1ccccc1`, the z-score was -0.49 in [1]; 0.45 (inactive) in assay [2]; -0.689 (inactive) in assay [3]; 0.55 (inactive) in assay [5]; 0.663 (inactive) in assay [6]; -0.218 (inactive) in [7]. Further, the z-score in assay [8] was -0.585 (inactive); in [9], -0.676; in assay [13], 0.404; in assay [14], -2.87 (inactive); in assay [15] it was 0.444 (inactive); in [16], -0.0163 (inactive). The composite z-score is -0.0959 (inactive) in [4], 0.12 in assay [10], 1.25 (inactive) in assay [11] and -0.612 in assay [12].

For the compound `O=C(CS)NCCCCCNC(=O)[C@H]1C[C@H]2C(=O)NCC(=O)N2[C@H]1c1ccc(O)cc1`, the z-score in assay [1] was 1.33; in [2], -0.208 (inactive); in assay [3] it was 1.5 (inactive); in [5] it was -0.832 (inactive); in [6], -1.3 (inactive); in assay [7] it was 0.268 (inactive). Also, the z-score in assay [8] was 0.0249 (inactive); in assay [9] it was 1.21; in assay [13], 0.201; in [14] it was -1.2 (inactive); in assay [15], -0.831 (inactive); in assay [16], -0.795 (inactive). In addition, the composite z-score in assay [4] was -0.522 (inactive); in assay [10] it was 0.0621; in assay [11], -0.344 (inactive); in [12], 0.149.

In the case of `C=CC[C@]1(C(N)=O)N=C(c2ccc(OCCCO)cc2)O[C@H]1c1ccccc1`, the z-score was -0.095 in assay [1]; -0.496 (inactive) in [2]; -0.0113 (inactive) in assay [3]; 0.248 (inactive) in assay [5]; -0.412 (inactive) in [6]; 0.247 (inactive) in assay [7]. The z-score is -0.875 (inactive) in assay [8]; -0.52 in assay [9]; -1.09 in assay [13]; -6.17 (inactive) in assay [14]; 0.344 (inactive) in assay [15]; 0.327 (inactive) in assay [16]. Besides, the composite z-score in [4] is 0.867 (inactive); in assay [10] it was -0.0749; in [11], 0.672 (inactive); in [12], 0.787.

Regarding `CCOC(=O)C[C@H]1[C@H](OC(=O)c2cc3ccccc3oc2=O)[C@@H](NC(=O)CC(C)C)c2cc(OCCCO)ccc2N1C(=O)c1ccccc1`, the z-score in assay [1] is -0.683; in assay [2] it was -1.9 (inactive); in assay [3] it was 0.338 (inactive); in assay [5], -1.39 (inactive); in [6], -0.544 (inactive); in assay [7], 1.94 (inactive). For the same compound, the z-score in [8] is 1.08 (inactive); in [9], -0.0988; in [13], -1.89; in assay [14], -1.53 (inactive); in assay [15], -0.315 (inactive); in [16], 0.0139 (inactive). Also, the composite z-score in assay [4] is -2.94 (inactive); in assay [10] it was -0.117; in [11], -0.131 (inactive); in [12], 0.495.

Turning to `COc1ccc([Si](C)(C)[C@@H]2[C@@H](CCO)O[C@]3(C(=O)N(Cc4cccc(N5CCOC5=O)c4)c4ccccc43)[C@H]2C)cc1`, the z-score was -1.09 in assay [1]; 2.41 (inactive) in [2]; -3.35 (inactive) in assay [3]; 2.95 (inactive) in assay [5]; 6.05 (inactive) in assay [6]; 1.4 (inactive) in assay [7]. Further, the z-score was 0.44 (inactive) in [8]; -2.78 in assay [9]; -2.54 in [13]; -4.2 (inactive) in assay [14]; -0.609 (inactive) in assay [15]; -0.553 (inactive) in assay [16]. Also, the composite z-score is -0.346 (inactive) in [4], -0.0599 in assay [10], 0.473 (inactive) in [11] and 0.332 in assay [12].

These data come from PubChem BioAssay.
